Results published in PubChem BioAssay (EPA / NIEHS).
More than one record can exist for a structure, and the calls need not agree. The source made the active and inactive calls. Rule for the calls: active = hit-call score of the fitted dose curve at least 0.9, where 1 is the maximum; inactive = score below 0.9.

read-out: Macrophage colony-stimulating factor (MCSF), CSF1 (gene 1435); assay: BSK_LPS_MCSF: BioMAP Diversity Plus: LPS Assay for Macrophage colony-stimulating factor (MCSF) Biomarker Activity (AID 2283083); details: primary human HUVEC with PBMC; actives raise or lower the signal
Method in brief: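 ELISA readout of M-CSF after 24 h compound exposure in a human endothelial/PBMC co-culture. Activity, in either direction, is fitted relative to DMSO vehicle.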

Chain of Tumor necrosis factor (Homo sapiens) (P01375 whole entry, looked up): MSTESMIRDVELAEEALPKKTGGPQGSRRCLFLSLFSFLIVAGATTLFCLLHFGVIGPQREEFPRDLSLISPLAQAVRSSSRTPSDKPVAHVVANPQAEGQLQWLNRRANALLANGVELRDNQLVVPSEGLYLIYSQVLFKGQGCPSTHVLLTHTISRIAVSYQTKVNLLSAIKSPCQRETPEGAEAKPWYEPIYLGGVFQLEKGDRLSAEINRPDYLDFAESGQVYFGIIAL

Row | Compound | outcome | AC50
1 | O=C(Oc1ccc(Br)cc1)N1CCN2CCC1CC2 | inactive | –
2 | ClC1=C(Cl)[C@]2(Cl)[C@H]3[C@H]([C@@H]4C=C[C@H]3C4)[C@@]1(Cl)C2(Cl)Cl | – | 31.6 µM (active)
3 | CCCCCCCCCCCCCN1CC(C)OC(C)C1 (stereo not drawn) | inactive | –
4 | CN(C)c1ccc(C(=O)c2ccc(N(C)C)cc2)cc1 | inactive | –
5 | Cc1ccc([N+](=O)[O-])cc1 | inactive | –
6 | CN(C)[C@@H]1C(=O)C(C(N)=O)=C(O)[C@@]2(O)C(=O)C3=C(O)c4c(O)cccc4[C@@](C)(O)[C@H]3C[C@@H]12 | inactive | –
7 | C[C@]12C=CC3=C4CCC(=O)C=C4CC[C@H]3[C@@H]1CC[C@@H]2O | – | 9.08 µM (active)
8 | O=[N+]([O-])C(Br)(CO)CO | – | 28.9 µM (active)
9 | O=Cc1ccco1 | inactive | –
10 | c1ccc(N=Nc2ccccc2)cc1 | inactive | –
11 | Cn1cc(-c2ccccc2)c(=O)c(-c2cccc(C(F)(F)F)c2)c1 | inactive | –
12 | CCOc1cccc(C2(N3CCN(c4ccccc4)CC3)CCC(C)CC2)c1 (stereo not drawn) | inactive | –
13 | [O-][Cl+]O | inactive | –
14 | CCN(CC)N=O | inactive | –
15 | CCCSC(=O)N(CCC)CCC | inactive | –
16 | CC(C)(O)c1cnn2c(-c3ccc(F)c(-c4c(F)cccc4C#N)c3)cnc2n1 | – | 20 µM (active)
17 | c1ccc(NNc2ccccc2)cc1 | inactive | –
18 | Clc1ccc(Cl)c(Cl)c1 | inactive | –
19 | CC(C)COC(=O)c1ccccc1C(=O)OCC(C)C | inactive | –
20 | CN(C)C(=O)Nc1ccc(Cl)cc1 | inactive | –
21 | [As]#[In] | inactive | –
22 | COP(=S)(OC)SCN1C(=O)c2ccccc2C1=O | inactive | –
23 | N#CC(Br)(Br)C(N)=O | inactive | –
24 | C=CCc1ccc2c(c1)OCO2 | inactive | –
25 | COC(=O)c1ccccc1N | inactive | –
26 | CCNS(=O)(=O)C(F)(F)C(F)(F)C(F)(F)C(F)(F)C(F)(F)C(F)(F)C(F)(F)C(F)(F)F | inactive | 49 µM (active)
27 | CCC12COCN1COC2 | inactive | –

read-out: Tissue Factor, F3 (gene 2152); assay: BSK_LPS_TissueFactor: BioMAP Diversity Plus: LPS Assay for Tissue Factor Biomarker Activity (AID 2283084); details: primary human HUVEC with PBMC; actives raise or lower the signal
Method in brief: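 ELISA signal for cell-surface Tissue Factor (CD142) was read 24 h after compound dosing of an LPS-stimulated human endothelial–PBMC primary co-culture. Gain or loss of signal was scored relative to DMSO.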

Row | Compound | outcome | AC50
28 | O=C(Oc1ccc(Br)cc1)N1CCN2CCC1CC2 | inactive | –
29 | ClC1=C(Cl)[C@]2(Cl)[C@H]3[C@H]([C@@H]4C=C[C@H]3C4)[C@@]1(Cl)C2(Cl)Cl | – | 31.2 µM (active)
30 | CCCCCCCCCCCCCN1CC(C)OC(C)C1 (stereo not drawn) | inactive | –
31 | CN(C)c1ccc(C(=O)c2ccc(N(C)C)cc2)cc1 | inactive | –
32 | Cc1ccc([N+](=O)[O-])cc1 | inactive | –
33 | CN(C)[C@@H]1C(=O)C(C(N)=O)=C(O)[C@@]2(O)C(=O)C3=C(O)c4c(O)cccc4[C@@](C)(O)[C@H]3C[C@@H]12 | inactive | –
34 | C[C@]12C=CC3=C4CCC(=O)C=C4CC[C@H]3[C@@H]1CC[C@@H]2O | inactive | –
35 | O=[N+]([O-])C(Br)(CO)CO | – | 28.4 µM (active)
36 | O=Cc1ccco1 | inactive | –
37 | c1ccc(N=Nc2ccccc2)cc1 | inactive | –
38 | Cn1cc(-c2ccccc2)c(=O)c(-c2cccc(C(F)(F)F)c2)c1 | inactive | –
39 | CCOc1cccc(C2(N3CCN(c4ccccc4)CC3)CCC(C)CC2)c1 (stereo not drawn) | inactive | –
40 | [O-][Cl+]O | inactive | –
41 | CCN(CC)N=O | inactive | –
42 | CCCSC(=O)N(CCC)CCC | inactive | –
43 | CC(C)(O)c1cnn2c(-c3ccc(F)c(-c4c(F)cccc4C#N)c3)cnc2n1 | inactive | –
44 | c1ccc(NNc2ccccc2)cc1 | inactive | –
45 | Clc1ccc(Cl)c(Cl)c1 | inactive | –
46 | CC(C)COC(=O)c1ccccc1C(=O)OCC(C)C | inactive | –
47 | CN(C)C(=O)Nc1ccc(Cl)cc1 | inactive | –
48 | [As]#[In] | inactive | –
49 | COP(=S)(OC)SCN1C(=O)c2ccccc2C1=O | inactive | –
50 | N#CC(Br)(Br)C(N)=O | inactive | –
51 | C=CCc1ccc2c(c1)OCO2 | inactive | –
52 | COC(=O)c1ccccc1N | inactive | –
53 | CCNS(=O)(=O)C(F)(F)C(F)(F)C(F)(F)C(F)(F)C(F)(F)C(F)(F)C(F)(F)C(F)(F)F | inactive | –
54 | CCC12COCN1COC2 | inactive | –

read-out: Tumor necrosis factor (Homo sapiens) (UniProt P01375); assay: BSK_LPS_TNFa: BioMAP Diversity Plus: LPS Assay for Tumour Necrosis Factor alpha (TNFa) Biomarker Activity (AID 2283085); details: primary human HUVEC with PBMC; actives raise or lower the signal;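 for AC50: TNFa protein level quantified by ELISA in the co-culture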
Method in brief: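 Cells (umbilical vein endothelium plus peripheral blood mononuclear cells) were dosed with chemical, incubated 24 h, then TNFa was quantified by ELISA; values derive from bidirectional fitting with DMSO as baseline.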

Row | Compound | outcome | AC50
55 | O=C(Oc1ccc(Br)cc1)N1CCN2CCC1CC2 | inactive | –
56 | ClC1=C(Cl)[C@]2(Cl)[C@H]3[C@H]([C@@H]4C=C[C@H]3C4)[C@@]1(Cl)C2(Cl)Cl | – | 31.5 µM (active)
57 | CCCCCCCCCCCCCN1CC(C)OC(C)C1 (stereo not drawn) | inactive | –
58 | CN(C)c1ccc(C(=O)c2ccc(N(C)C)cc2)cc1 | inactive | –
59 | Cc1ccc([N+](=O)[O-])cc1 | inactive | –
60 | CN(C)[C@@H]1C(=O)C(C(N)=O)=C(O)[C@@]2(O)C(=O)C3=C(O)c4c(O)cccc4[C@@](C)(O)[C@H]3C[C@@H]12 | inactive | –
61 | C[C@]12C=CC3=C4CCC(=O)C=C4CC[C@H]3[C@@H]1CC[C@@H]2O | inactive | –
62 | O=[N+]([O-])C(Br)(CO)CO | – | 31.7 µM (active)
63 | O=Cc1ccco1 | inactive | –
64 | c1ccc(N=Nc2ccccc2)cc1 | inactive | –
65 | Cn1cc(-c2ccccc2)c(=O)c(-c2cccc(C(F)(F)F)c2)c1 | inactive | –
66 | CCOc1cccc(C2(N3CCN(c4ccccc4)CC3)CCC(C)CC2)c1 (stereo not drawn) | inactive | –
67 | [O-][Cl+]O | inactive | –
68 | CCN(CC)N=O | inactive | –
69 | CCCSC(=O)N(CCC)CCC | inactive | –
70 | CC(C)(O)c1cnn2c(-c3ccc(F)c(-c4c(F)cccc4C#N)c3)cnc2n1 | – | 9.68 µM (active)
71 | c1ccc(NNc2ccccc2)cc1 | inactive | –
72 | Clc1ccc(Cl)c(Cl)c1 | inactive | –
73 | CC(C)COC(=O)c1ccccc1C(=O)OCC(C)C | inactive | –
74 | CN(C)C(=O)Nc1ccc(Cl)cc1 | inactive | –
75 | [As]#[In] | inactive | –
76 | COP(=S)(OC)SCN1C(=O)c2ccccc2C1=O | inactive | –
77 | N#CC(Br)(Br)C(N)=O | inactive | –
78 | C=CCc1ccc2c(c1)OCO2 | inactive | –
79 | COC(=O)c1ccccc1N | inactive | –
80 | CCNS(=O)(=O)C(F)(F)C(F)(F)C(F)(F)C(F)(F)C(F)(F)C(F)(F)C(F)(F)C(F)(F)F | inactive | 1.1 µM (active)
81 | CCC12COCN1COC2 | inactive | –
